Data on eleven compounds can be found in PubChem BioAssay (Tox21).

Where “and” joins values, the source holds several entries; their conditions need not be identical. Equal entries are not always repeated. Unmarked numbers belong to inactive results. Records with an inconclusive call do not appear. Calls of active or inactive are those of the source. The call rests on the fitted dose curve; in most records, active means well fitted curve in the direction sought with a large enough effect in the repeat runs; inconclusive means weak or mixed curves; inactive means no such curve, though single readings can be large; an effect the other way counts as inactive or inconclusive.

The nature of test [1]: Caspase-3/7 induction in CHO-K1 cells by small molecules, qHTS cell viability counter screen (AID 1346979). Further: nearly all actives have a fitted effect of over 35% in size. Further: potency means the concentration at half of the fitted maximal effect. Summed up: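 Following a 5hr settling period, CHO-K1 cells at 1,500 per well received DMSO-dissolved compounds. Cell viability was quantified 16hr later by CellTiter-Fluor fluorescence, measured after 1hr with reagent at 37C.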
(qHTS replaces the single test concentration by a dilution series.)

Test [2] can be described thus: Caspase-3/7 induction in CHO-K1 cells by small molecules, qHTS assay (AID 1346980). Further: nearly all actives have a fitted effect of over 15% in size. Put shortly: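 Wild-type cells were seeded at 1,500 per well and settled 5 hr at 37 C, 5% CO2, then exposed to DMSO-dissolved compounds for 17 hr. Caspase-Glo 3/7 reagent was added, and luminescence was read after 30min at room temperature.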
The nature of test [3]: Caspase-3/7 induction in HepG2 cells by small molecules, qHTS cell viability counter screen (AID 1346981). Further: nearly all actives have a fitted effect of over 30% in size. Further: potency means the concentration at half of the fitted maximal effect. On activity change, negative = cytotoxicity: series mostly up to about 92 µM. Summed up: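 Steps: seed 2,000 HepG2 cells per well; incubate 5 hr at 37 C; pin-add compounds in DMSO; incubate 16 hr; add CellTiter-Fluor; after 1 hr at 37 C and 5% CO2, read fluorescence.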
Test [4] addresses Nuclear receptor subfamily 1 group I member 2 (Homo sapiens) (UniProt O75469). As to the kind of experiment: Human pregnane X receptor (PXR) small molecule agonists, qHTS assay (AID 1346982). Further: nearly all actives have a fitted effect of over 35% in size. Further: potency means the concentration at half of the fitted maximal effect. Put shortly:
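Agonist mode qHTS: PXR-Luc HepG2 cells plated 5 hr before DMSO-dissolved compounds were pinned in, cultured 24 hr at 37 C, 5% CO2; ONE-Glo luminescence readout.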

Test [5] shares this target. As to the kind of experiment: CYP3A4 induction through human pregnane X receptor (PXR) by small molecules, qHTS assay (AID 1346984). Further: nearly all actives have a fitted effect of over 40% in size. Summed up:
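Steps: seed DPX-2 cells, 5 hr at 37C; pin-transfer compounds; 24 hr at 37C; add Luciferin-IPA (3uM final), 3 hr at 37C; add One-Glo, 30 min RT; read luminescence.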

The target is the same in test [6]. As to the kind of experiment: Human pregnane X receptor (PXR) activation by small molecules, qHTS assay (AID 1346985). Further: nearly all actives have a fitted effect of over 40% in size. Summed up: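 DPX-2 cells (HepG2 co-transfected with a PXR response element and a CYP3A4-promoter luciferase construct) were seeded at 2,000 per well, rested 5 hr at 37C, then exposed to DMSO-dissolved compounds for 24 hr. Activation was read as luciferase luminescence.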

Test [7] has as its target Cytochrome P450 2D6 (Homo sapiens) (UniProt P10635). As to the kind of experiment: Cytochrome P450 Family 2 Subfamily D Member 6 (CYP2D6) small molecule antagonists: luciferase reporter qHTS assay (AID 1671196). Further: nearly all actives have a fitted effect of over 50% in size. Further: potency means the concentration at half of the fitted maximal effect. On activity change, negative = inhibition: series mostly up to about 120 µM. Put shortly:
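P450-Glo format: CYP2D6 converts a proluciferin substrate to luciferin in an NADPH-driven reaction lasting 1 h at room temperature. Light output, proportional to CYP2D6 activity, reflects interference by test chemicals.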
(Reporter assays use an easily measured gene product as a stand-in for the process of interest.)

Test [8] deals with Cytochrome P450 2C19 (Homo sapiens) (UniProt P33261). As to the kind of experiment: Cytochrome P450 Family 2 Subfamily C Member 19 (CYP2C19) small molecule antagonists: luciferase reporter qHTS assay (AID 1671197). Further: nearly all actives have a fitted effect of over 65% in size. Further: potency means the concentration at half of the fitted maximal effect. On activity change, negative = inhibition: series mostly up to about 120 µM. Summed up: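 Relative luminescence units recorded 20 min after the detection reagent stopped a 1 h, 37C CYP2C19 reaction on proluciferin substrate, which was started by NADPH regeneration following 10 min room-temperature compound preincubation; ketoconazole positive control.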

The target in test [9] is Cytochrome P450 2C9 (Homo sapiens) (UniProt P11712). As to the kind of experiment: Cytochrome P450 Family 2 Subfamily C Member 9 (CYP2C9) small molecule antagonists: luciferase reporter qHTS assay (AID 1671198). Further: nearly all actives have a fitted effect of over 50% in size. Further: potency means the concentration at half of the fitted maximal effect. On activity change, negative = inhibition: series mostly up to about 120 µM. Put shortly:
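CYP2C9 activity was measured with a P450-Glo proluciferin substrate. Enzyme–substrate mix was held with compound for 10 min at room temperature, then NADPH regeneration solution was added for 1 h at 37C. Luciferin product was read as luminescence.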

For test [10], the target named is Cytochrome P450 1A2 (Homo sapiens) (UniProt P05177). As to the kind of experiment: Cytochrome P450 Family 1 Subfamily A Member 2 (CYP1A2) small molecule antagonists: luciferase reporter qHTS assay (AID 1671199). Further: nearly all actives have a fitted effect of over 50% in size. Further: potency means the concentration at half of the fitted maximal effect. On activity change, negative = inhibition: series mostly up to about 120 µM. Summed up: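 Inhibition of CYP1A2 conversion of proluciferin to luciferin, detected by luminescence. Reaction run 1 h at room temperature with NADPH regeneration after brief compound preincubation.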

In test [11] the target is Voltage-gated inwardly rectifying potassium channel KCNH2 (Homo sapiens) (UniProt Q12809). As to the kind of experiment: Human Ether-a-go-go-Related Gene (hERG) channel small molecule antagonists: fluorescence cell-based qHTS assay (AID 1671200).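 Further: hERG-expressing U2OS cells given a thallium stimulus after FluxOR II dye loading; series mostly up to about 77 µM; nearly all actives have a fitted effect of over 50% in size.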 Put shortly:
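In this thallium-flux screen, overnight-cultured U2OS cells bearing the channel are dye-loaded in darkness for an hour, rested 10 min at room temperature, and then monitored kinetically at 480/540 nm for two minutes post-stimulus.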
(Block of hERG is tested as a sign of cardiac risk.)

For test [12], the target named is Cytochrome P450 3A4 (Homo sapiens) (UniProt P08684). As to the kind of experiment: Cytochrome P450 Family 3 Subfamily A Member 4 (CYP3A4) small molecule antagonists: luciferase reporter qHTS assay (AID 1671201). Summed up:
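CYP3A4 activity was followed with a P450-Glo proluciferin substrate. Test compounds in DMSO were preincubated 10 min; NADPH regeneration then ran 1 h, and light output was read 20 min after detection reagent.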
On the % scale 0 is the no-effect control and ±100 the full control effect.

Chain of Cytochrome P450 2D6 (Homo sapiens) (P10635 whole entry, looked up): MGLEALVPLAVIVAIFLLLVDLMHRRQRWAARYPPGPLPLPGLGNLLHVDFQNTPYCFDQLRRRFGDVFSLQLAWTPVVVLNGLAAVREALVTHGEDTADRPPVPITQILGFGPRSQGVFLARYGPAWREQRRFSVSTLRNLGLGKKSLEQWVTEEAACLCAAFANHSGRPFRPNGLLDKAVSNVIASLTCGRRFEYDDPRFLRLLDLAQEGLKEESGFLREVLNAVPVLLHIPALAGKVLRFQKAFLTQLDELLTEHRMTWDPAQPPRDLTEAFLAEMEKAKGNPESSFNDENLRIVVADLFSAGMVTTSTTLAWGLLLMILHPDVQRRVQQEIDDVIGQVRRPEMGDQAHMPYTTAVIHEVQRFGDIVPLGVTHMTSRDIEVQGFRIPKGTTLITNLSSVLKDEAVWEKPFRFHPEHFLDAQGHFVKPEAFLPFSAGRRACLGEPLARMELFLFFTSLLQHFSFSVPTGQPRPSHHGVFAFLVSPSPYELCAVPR
Chain of Nuclear receptor subfamily 1 group I member 2 (Homo sapiens) (O75469 whole entry, looked up): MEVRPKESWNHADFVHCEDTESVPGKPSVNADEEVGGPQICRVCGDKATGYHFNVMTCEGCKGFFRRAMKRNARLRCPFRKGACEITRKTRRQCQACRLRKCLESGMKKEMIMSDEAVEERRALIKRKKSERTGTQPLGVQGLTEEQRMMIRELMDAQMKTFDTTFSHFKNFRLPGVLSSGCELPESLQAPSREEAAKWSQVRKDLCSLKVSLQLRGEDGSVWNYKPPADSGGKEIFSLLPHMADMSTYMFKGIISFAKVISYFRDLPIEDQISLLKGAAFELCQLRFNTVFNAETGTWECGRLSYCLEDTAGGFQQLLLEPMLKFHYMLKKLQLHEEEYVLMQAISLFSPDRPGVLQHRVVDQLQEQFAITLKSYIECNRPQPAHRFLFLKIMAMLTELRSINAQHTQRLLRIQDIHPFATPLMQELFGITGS
Chain of Cytochrome P450 2C9 (Homo sapiens) (P11712 whole entry, looked up): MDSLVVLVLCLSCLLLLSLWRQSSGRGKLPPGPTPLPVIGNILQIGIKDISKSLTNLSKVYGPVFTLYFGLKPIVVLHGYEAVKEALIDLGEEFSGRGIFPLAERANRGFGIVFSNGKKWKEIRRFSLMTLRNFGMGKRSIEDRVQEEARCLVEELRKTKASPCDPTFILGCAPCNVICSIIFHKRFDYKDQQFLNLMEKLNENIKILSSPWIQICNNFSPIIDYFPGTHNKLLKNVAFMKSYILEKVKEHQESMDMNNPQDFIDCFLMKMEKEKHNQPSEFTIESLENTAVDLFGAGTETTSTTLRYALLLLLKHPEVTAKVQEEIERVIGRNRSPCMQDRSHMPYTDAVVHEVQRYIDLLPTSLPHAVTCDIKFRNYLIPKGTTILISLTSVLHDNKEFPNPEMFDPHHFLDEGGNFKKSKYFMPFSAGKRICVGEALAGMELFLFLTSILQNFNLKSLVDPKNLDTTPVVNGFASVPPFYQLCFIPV
Chain of Cytochrome P450 2C19 (Homo sapiens) (P33261 whole entry, looked up): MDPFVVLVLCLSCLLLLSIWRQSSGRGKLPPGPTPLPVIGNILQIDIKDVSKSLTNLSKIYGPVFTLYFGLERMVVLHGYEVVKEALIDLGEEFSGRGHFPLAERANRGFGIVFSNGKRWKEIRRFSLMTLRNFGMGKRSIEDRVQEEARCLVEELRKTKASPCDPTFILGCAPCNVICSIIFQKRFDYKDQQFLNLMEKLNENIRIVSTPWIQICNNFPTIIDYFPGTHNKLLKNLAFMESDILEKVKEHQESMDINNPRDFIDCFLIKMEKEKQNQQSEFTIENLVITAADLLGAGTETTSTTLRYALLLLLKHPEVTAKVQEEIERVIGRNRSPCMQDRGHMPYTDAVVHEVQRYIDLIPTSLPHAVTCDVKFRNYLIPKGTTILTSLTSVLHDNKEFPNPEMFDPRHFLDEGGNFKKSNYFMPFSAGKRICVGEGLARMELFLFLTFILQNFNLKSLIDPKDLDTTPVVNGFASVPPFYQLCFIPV
Chain of Cytochrome P450 1A2 (Homo sapiens) (P05177 whole entry, looked up): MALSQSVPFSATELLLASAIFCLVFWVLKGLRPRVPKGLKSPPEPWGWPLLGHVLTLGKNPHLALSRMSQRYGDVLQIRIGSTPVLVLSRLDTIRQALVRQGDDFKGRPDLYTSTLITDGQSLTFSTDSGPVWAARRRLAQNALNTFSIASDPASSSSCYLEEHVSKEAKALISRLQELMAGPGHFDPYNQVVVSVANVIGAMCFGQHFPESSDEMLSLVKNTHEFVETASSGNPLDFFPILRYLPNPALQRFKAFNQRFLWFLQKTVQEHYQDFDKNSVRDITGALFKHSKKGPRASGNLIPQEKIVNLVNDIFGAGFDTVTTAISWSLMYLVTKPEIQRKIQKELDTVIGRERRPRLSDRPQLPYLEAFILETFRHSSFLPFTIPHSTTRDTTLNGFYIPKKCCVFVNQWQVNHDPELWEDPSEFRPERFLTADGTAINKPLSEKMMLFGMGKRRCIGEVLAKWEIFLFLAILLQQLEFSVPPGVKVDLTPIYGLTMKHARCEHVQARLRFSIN
Chain of Voltage-gated inwardly rectifying potassium channel KCNH2 (Homo sapiens) (Q12809 whole entry, looked up): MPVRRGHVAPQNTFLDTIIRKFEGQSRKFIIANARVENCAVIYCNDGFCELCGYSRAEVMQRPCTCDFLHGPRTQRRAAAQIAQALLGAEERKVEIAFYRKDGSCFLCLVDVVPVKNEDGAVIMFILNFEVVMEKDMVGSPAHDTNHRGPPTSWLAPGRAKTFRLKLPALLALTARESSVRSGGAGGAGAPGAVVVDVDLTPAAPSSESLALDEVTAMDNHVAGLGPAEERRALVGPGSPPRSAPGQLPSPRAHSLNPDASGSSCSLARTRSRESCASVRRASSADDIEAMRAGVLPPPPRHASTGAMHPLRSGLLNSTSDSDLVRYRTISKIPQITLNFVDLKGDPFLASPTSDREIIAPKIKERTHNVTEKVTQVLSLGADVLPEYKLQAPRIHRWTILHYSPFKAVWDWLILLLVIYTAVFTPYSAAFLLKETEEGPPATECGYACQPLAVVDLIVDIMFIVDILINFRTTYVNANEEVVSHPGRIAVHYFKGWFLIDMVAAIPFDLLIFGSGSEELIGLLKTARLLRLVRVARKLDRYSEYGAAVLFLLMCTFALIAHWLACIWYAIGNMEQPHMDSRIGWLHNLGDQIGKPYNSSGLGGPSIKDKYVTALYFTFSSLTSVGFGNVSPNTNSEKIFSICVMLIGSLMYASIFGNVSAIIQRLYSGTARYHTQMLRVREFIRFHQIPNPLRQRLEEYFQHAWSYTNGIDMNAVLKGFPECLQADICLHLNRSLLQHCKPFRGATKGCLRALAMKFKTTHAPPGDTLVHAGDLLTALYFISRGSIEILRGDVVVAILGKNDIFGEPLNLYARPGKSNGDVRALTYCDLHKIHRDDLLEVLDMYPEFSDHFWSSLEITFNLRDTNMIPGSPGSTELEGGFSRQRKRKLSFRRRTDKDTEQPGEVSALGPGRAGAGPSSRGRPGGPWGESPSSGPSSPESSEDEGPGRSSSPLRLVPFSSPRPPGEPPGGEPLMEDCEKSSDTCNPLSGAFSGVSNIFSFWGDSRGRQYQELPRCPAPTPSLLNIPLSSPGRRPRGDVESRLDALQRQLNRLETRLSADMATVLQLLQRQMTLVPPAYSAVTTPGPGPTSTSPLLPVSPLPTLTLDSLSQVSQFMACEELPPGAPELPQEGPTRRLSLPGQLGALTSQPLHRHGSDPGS
Chain of Cytochrome P450 3A4 (Homo sapiens) (P08684 whole entry, looked up): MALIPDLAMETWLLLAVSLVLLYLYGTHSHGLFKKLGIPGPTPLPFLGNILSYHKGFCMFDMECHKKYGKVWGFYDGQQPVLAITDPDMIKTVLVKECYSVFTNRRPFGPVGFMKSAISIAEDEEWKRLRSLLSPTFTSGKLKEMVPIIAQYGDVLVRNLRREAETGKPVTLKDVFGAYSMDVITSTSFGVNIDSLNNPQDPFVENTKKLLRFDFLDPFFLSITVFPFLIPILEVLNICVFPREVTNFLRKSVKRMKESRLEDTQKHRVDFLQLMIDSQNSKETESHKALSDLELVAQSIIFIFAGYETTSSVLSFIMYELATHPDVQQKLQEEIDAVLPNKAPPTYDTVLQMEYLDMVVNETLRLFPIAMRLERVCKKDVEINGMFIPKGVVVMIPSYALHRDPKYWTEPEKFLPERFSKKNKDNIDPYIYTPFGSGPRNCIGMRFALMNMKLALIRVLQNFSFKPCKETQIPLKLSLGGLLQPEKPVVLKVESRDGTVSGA

On to `N[C@@H](CSSC[C@H](N)C(=O)O)C(=O)O`, for which the activity change, negative = cytotoxicity in test [1] was -1.36% [at 0.349 µM]; in test [3] it was 6.72% [at 0.349 µM]. Also, the caspase-3/7 activation in test [2] is 0.0732% [at 0.349 µM]. Besides, the activation in [4] was -0.742% [at 0.349 µM]. Moreover, the Potency result in test [5] and in test [6] was “inactive” throughout. The activity change, negative = inhibition in test [7] was -4.15% [at 0.435 µM]; in [8], -14.3% [at 0.435 µM]; in [9] it was 1.25% [at 0.435 µM]; in test [10], -15.1% [at 0.435 µM]; in [11], -0.819% [at 0.29 µM]; in test [12] it was 5.27% [at 0.435 µM].
On to `CCCCCCCC/C=C\CCCCCCCC(=O)OCCOC(=O)CCCCCCC/C=C\CCCCCCCC`, for which the Potency entry in test [1], in test [2] and in [3] was “inactive” each time. For the same compound, the Potency is 71.2 µM (active) in test [4]; 46.5 µM (active) in test [7]; 46.5 µM (active) in [8]; 14.7 µM (active) in [9]; 52.2 µM (active) in [10].
Take `CCc1cccc(C)c1`: the Potency result in [1], in [2], in [3], in [4], in test [7] and in test [8] was “inactive” in each case. The Potency result in test [9], in test [10], in test [11] and in test [12] was “inactive” each time.
For `COC(=O)NCCC[Si](OC)(OC)OC`, the Potency result in [1], in test [2], in test [3], in test [4], in test [7] and in test [8] was “inactive” throughout. In addition, the Potency result in [9], in test [10] and in test [11] was “inactive” in each case.
For the compound `CCOC(=O)N1CCC(=C2c3ccc(Cl)cc3CCc3cccnc32)CC1`, the Potency in test [1] was 43.3 µM (active) and 26.6 µM (active); in [3] it was 54.5 µM (active). Besides, the Potency result in test [2] is “inactive”.
With `O=S(O)O`, the activity change, negative = cytotoxicity in test [1] was 9.18% [at 19 µM]; in test [3] it was -4.78% [at 19 µM]. Also, the caspase-3/7 activation in [2] is 0.497% [at 19 µM]. Also, the activation in test [4] is 8.59% [at 19 µM]. Besides, the activity change, negative = inhibition in [7] is -20.2% [at 23.6 µM]; in test [8], 0.673% [at 23.6 µM]; in test [9] it was -8.41% [at 23.6 µM]; in [10], -6.76% [at 23.6 µM]; in test [11], 4.11% [at 15.8 µM].
Regarding `Nc1ncnc2c1ncn2[C@@H]1O[C@H](COP(=O)(O)O)[C@@H](O)[C@H]1O`, the Potency result in test [1], in [2], in [3], in test [4], in test [5] and in test [6] was “inactive” throughout. Moreover, the Potency result in [7], in [8], in [9] and in test [11] was “inactive” in each case.
`CC1=CCC(=O)O1`: the Potency entry in test [1], in test [2], in test [3], in test [4], in test [7] and in test [8] was “inactive” throughout. The Potency result in test [9], in test [10] and in [11] was “inactive” in each case.
As for `O=S(=O)(O)CCCN1CCOCC1`, the Potency result in test [1], in [2], in [3], in [4], in [7] and in test [8] was “inactive” in each case. For the same compound, the Potency result in test [9], in test [10] and in [11] was “inactive” each time.
For the compound `CCCCCCCOC(=O)c1ccccc1C(=O)OCCCCCCC`, the Potency result in test [1], in test [2], in test [3], in [4], in test [7] and in test [11] was “inactive” throughout. Further, the values for the Potency in [8], in test [9] and in test [10] were 39.9 µM (active), 17.8 µM (active) and 15.9 µM (active), respectively.
`CCCCCCCCC(C)=O`: the Potency result in test [1], in [2], in [3], in test [4], in [7] and in test [8] was “inactive” each time. In addition, the Potency entry in test [9], in test [10] and in test [11] was “inactive” in each case.
